# Assay outcomes deposited in PubChem BioAssay by Broad Institute.
# The list is not random: actives were taken first. Their share in the collection is about 6.7%.
# C diff HTS = inhibitors of Clostridium difficile growth; AID 1259249; Clostridium difficile clinical isolate growth, OD600, 24 h; stronger effect = lower value; growth activity, negative = inhibition, % at 16 µg/mL (by protocol); 86,000 tested, 0.25% active;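 active = mean growth activity at or below -80% and every replicate also at or below -80%; inconclusive = mean at or below -80% but some replicate above -80%; inactive = mean growth activity above -80%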;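 also: 0% = DMSO wells and -100% = levofloxacin 16 µg/mL wells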
# Pf Dd2 inh = inhibitors of Plasmodium falciparum Dd2 growth | AID 1159554 | P. falciparum Dd2 growth, SYBR Green, 72 h; stronger effect = lower value | 94,000 tested, 2.3% active | activity change, % at 10 µM; in the data active = activity change below about -80%; inconclusive = no clear call, values can overlap the other calls
# T cruzi growth-1 = inhibitors of T. cruzi proliferation. T. cruzi beta-gal in NIH3T3, GalScreen luminescence, 90 h. AID 624255. inhibition, % at 8.34 µM. 77,000 tested, 5.9% active;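 active = mean inhibition above about 93%, with at least 55% of replicates each passing it, limit read from the data, passing the limit was not always enough; inconclusive = only one of those two conditions holds; inactive = neither condition holds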
# T cruzi growth-2 = inhibitors of T. cruzi proliferation | shares compounds with T cruzi growth-1 | T. cruzi beta-gal in NIH3T3, GalScreen luminescence, 90 h | inhibition, % at 8.35 µM | 5,600 tested, 72% active | AID 651739;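 active = mean replicate inhibition above about 95% and at least 55% of replicates individually reaching it, limit read from the data; inconclusive = only one of the two criteria is met; inactive = neither criterion is met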
# T cruzi growth-3 = Trypanosoma cruzi proliferation inhibition. inhibition, % at 2.09 µM. shares compounds with T cruzi growth-1. 5,600 tested, 21% active. T. cruzi beta-gal in NIH3T3, GalScreen luminescence, 90 h;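 active = mean inhibition above about 95%, with at least 55% of replicates also reaching it, limit read from the data; inconclusive = meets just one of the two conditions; inactive = meets neither condition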;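 also: plate controls were neutral control median for no effect and positive control median for full effect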
# NIH3T3 tox = NIH/3T3 (mouse) viability loss; shares compounds with T cruzi growth-1; cytotoxicity (signal decrease), % at 8.35 µM; AID 651742; 5,600 tested, 14% active; NIH/3T3 viability, CellTiter-Glo ATP luminescence, 90 h;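 active = mean signal decrease across replicates above about 35% based on untreated-well scatter, with enough replicates individually passing, limit read from the data; inconclusive = no rule stated though some were filed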;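 also: 0% = median of neutral control wells and 100% = median of positive control wells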
# NIH3T3 tox 2 = kills mouse NIH/3T3 fibroblasts; NIH/3T3 viability, CellTiter-Glo ATP luminescence, 90 h; AID 651744; 5,600 tested, 56% active; shares compounds with T cruzi growth-1; inhibition, % at 24.9 µM;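 active = mean loss of cell viability signal at or above a set limit, and enough replicates individually reaching it; inconclusive = meets only the mean limit or only the replicate share; inactive = meets neither condition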;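 also: 0% = median of neutral control wells and 100% = median of positive control wells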
# An asterisk follows results filed as active; ? = inconclusive; . = not tested or not shown.
SMILES,C diff HTS,Pf Dd2 inh,T cruzi growth-1,T cruzi growth-2,T cruzi growth-3,NIH3T3 tox,NIH3T3 tox 2
O=S(=O)(c1ccccc1)N1C[C@@H]2[C@H](c3ccccc31)[C@H](CO)N2Cc1ccc2c(c1)OCO2,1,-32,111*,105*,61,24,13
O=C(C[C@@H]1C[C@@H]2c3cc(NC(=O)NC4CCCC4)ccc3O[C@@H]2[C@H](CO)O1)NCc1ccc2c(c1)OCO2,-12,6,.,.,.,.,.
C[C@@H]1CCCCO[C@H](CN(C)S(=O)(=O)c2cccs2)[C@@H](C)CN([C@H](C)CO)C(=O)c2cc(NC(=O)NC3CCCCC3)ccc2O1,5,-46,28,.,.,.,.
CCCC#Cc1cnc2c(c1)C(=O)N([C@@H](C)CO)C[C@H](C)[C@H](CN(C)C(=O)Cc1cccnc1)O2,1,19,62,.,.,.,.
C[C@@H]1CN([C@H](C)CO)S(=O)(=O)c2ccc(C#CCN(C)C)cc2O[C@@H]1CN(C)C(=O)C1CCC1,-1,7,72,.,.,.,.
C[C@H](O)C#Cc1ccc2c(c1)O[C@H](CN(C)Cc1ccc(-c3ccccc3)cc1)[C@H](C)CN([C@@H](C)CO)S2(=O)=O,0,8,109*,99*,101*,47*,104*
C[C@@H]1CN([C@@H](C)CO)C(=O)c2cccc(NS(=O)(=O)c3ccc(Cl)cc3)c2O[C@H]1CN(C)Cc1ccc(C(=O)Nc2ccccc2N)cc1,2,-79,.,.,.,.,.
C[C@@H]1CN([C@H](C)CO)C(=O)c2cccc(NS(=O)(=O)c3cn(C)cn3)c2O[C@H]1CN(C)CC1CCCCC1,3,16,102*,-15,11,-10,-5
COC(=O)[C@@H]1[C@@H](CO)[C@@H]2Cn3c(ccc(-c4ccccc4)c3=O)[C@@H]2N1Cc1cccc(F)c1,9,-12,?,26,-17,-8,-1
CN(C)CC(=O)Nc1ccc2c(c1)[C@@H]1C[C@@H](CC(=O)NCC3CC3)O[C@@H](CO)[C@@H]1O2,0,6,-14,.,.,.,.
C[C@@H]1CCCCO[C@H](CN(C)Cc2ccc(Cl)c(Cl)c2)[C@H](C)CN([C@@H](C)CO)C(=O)c2cc(NC(=O)Nc3ccc(F)cc3)ccc2O1,.,-85*,106*,99*,110*,8,?
C[C@@H]1CN([C@H](C)CO)C(=O)Cc2cc(NS(C)(=O)=O)ccc2O[C@@H]1CN(C)S(=O)(=O)c1cccs1,-5,-6,2,.,.,.,.
COc1ccc(S(=O)(=O)Nc2ccc3c(c2)C(=O)N([C@@H](C)CO)C[C@H](C)[C@@H](CN(C)S(=O)(=O)c2ccc(C)cc2)O3)cc1,4,-33,18,.,.,.,.
CCC(=O)N1C[C@H](C)[C@@H](OC)CN(C)C(=O)c2ccc(NC(=O)Nc3cccc(F)c3)cc2OC[C@@H]1C,-11,-40,4,.,.,.,.
CN(C)C(=O)C[C@H]1C=C[C@H](NC(=O)C2CCOCC2)[C@H](CO)O1,3,-1,.,.,.,.,.
C[C@@H]1CCCCO[C@@H](CN(C)Cc2ccncc2)[C@H](C)CN([C@@H](C)CO)C(=O)c2cc(NC(=O)Nc3cccc4ccccc34)ccc2O1,9,24,106,.,.,.,.
C[C@@H]1CN([C@H](C)CO)C(=O)c2cc(NS(=O)(=O)c3ccc(Cl)cc3)ccc2O[C@@H](C)CCCCO[C@H]1CN(C)C(=O)Nc1ccccc1,1,-66,?,101*,28,-44,-23
COc1ccc(CN(C)C[C@@H]2Oc3ccc(NC(=O)C4CC4)cc3C(=O)N([C@@H](C)CO)C[C@@H]2C)cc1,3,30,-19,.,.,.,.
CC(=O)Nc1ccc2c(c1)C(=O)N(C)[C@@H]1CC[C@@H](CC(=O)N3CCc4ccccc4C3)O[C@H]1CO2,-4,-9,14,.,.,.,.
C[C@H](CO)N1C[C@H](C)[C@@H](CN(C)C(=O)Nc2ccc(F)cc2)Oc2cc(-c3ccc(F)cc3)ccc2S1(=O)=O,.,-40,118*,96*,46,44*,46*
C[C@H](CO)N1C[C@H](C)[C@H](CN(C)C(=O)Nc2ccc3c(c2)OCO3)Oc2ncc(-c3cc4ccccc4o3)cc2C1=O,2,-71,.,.,.,.,.
C[C@@H]1CCCCO[C@H](CN(C)C(=O)NC2CCCCC2)[C@H](C)CN([C@H](C)CO)C(=O)c2cc(NS(=O)(=O)c3ccccc3)ccc2O1,7,?,106*,72,38,-8,-24
CO[C@H](CN(C)S(=O)(=O)c1cccc(Cl)c1)[C@@H](C)CN([C@@H](C)CO)S(=O)(=O)c1cccc(Cl)c1,.,-30,109*,83,19,42*,39*
C[C@H](CO)N1C[C@H](C)[C@@H](CN(C)C(=O)CN2CCOCC2)Oc2ncc(C#CCN(C)C)cc2C1=O,3,48,-24,.,.,.,.
O=C(C[C@H]1C=C[C@H](NC(=O)C2CCOCC2)[C@H](CO)O1)Nc1nccs1,2,46,.,.,.,.,.
SMILES,C diff HTS,Pf Dd2 inh,T cruzi growth-1,T cruzi growth-2,T cruzi growth-3,NIH3T3 tox,NIH3T3 tox 2
O=C1CN(Cc2ccc(F)cc2)C[C@@H]2[C@@H](c3ccc(-c4ccccc4F)cc3)[C@@H](CO)N12,2,-41,.,.,.,.,.
CC(C)C#Cc1cnc2c(c1)C(=O)N([C@H](C)CO)C[C@H](C)[C@@H](CN(C)C(=O)CCN1CCCCC1)O2,2,.,4,.,.,.,.
Cc1noc(C)c1NC(=O)N(C)C[C@H]1Oc2ccc(NS(=O)(=O)c3cccs3)cc2C(=O)N([C@@H](C)CO)C[C@H]1C,.,29,-137,.,.,.,.
COc1ccc(CN(C)C[C@H]2Oc3ccc(N(C)C)cc3CC(=O)N([C@@H](C)CO)C[C@H]2C)cc1,-3,-3,.,.,.,.,.
O=C(NC[C@@H]1N[C@@H](CO)[C@@H]1c1ccc(C2=CCCC2)cc1)c1ccccc1,51,-27,113*,108*,82,39*,107*
CCCC(=O)N1CC2(CN(S(C)(=O)=O)C2)c2c([nH]c3cc(OC)ccc23)[C@@H]1CO,-9,-54,.,.,.,.,.
COc1cccc(C#Cc2ccc3c(c2)O[C@H](CN(C)S(=O)(=O)c2ccccc2F)[C@@H](C)CN([C@@H](C)CO)S3(=O)=O)c1,2,-56,118*,111*,116*,38*,27*
COc1ccc(S(=O)(=O)Nc2ccc3c(c2)C(=O)N([C@H](C)CO)C[C@H](C)[C@@H](CN(C)S(=O)(=O)c2ccc(OC)cc2)OCCCC[C@H](C)O3)cc1,3,-63,?,111*,51,6,13
N#C[C@H]1[C@@H](c2ccccc2)[C@@H](CO)N1S(=O)(=O)c1ccc(-c2ccccc2)cc1,0,-9,96*,102*,77,10,23
CCCC#Cc1ccc2c(c1)O[C@H](CN(C)C(=O)C1CCCCC1)[C@@H](C)CN([C@@H](C)CO)S2(=O)=O,18,-52,95*,88,100*,-25,104*
O=C(Nc1ccc2c(c1)[C@@H]1C[C@@H](CC(=O)N3CCCCC3)O[C@H](CO)[C@@H]1O2)c1ccc2c(c1)OCO2,-1,-3,39,.,.,.,.
